Screens from PubChem BioAssay.
Compounds with a hit are over-represented: about 8% of the library has one in this group of screens.
FBPA coupling cs: counter-screen for Giardia aldolase inhibitors: coupling enzyme system; activity change, negative = inhibition, % at 58.2 µM, hits read low; coupling enzyme system counterscreen, AmpLite Red fluorescence; 290,000 compounds, 0.67% hits; in the data active = activity change below about -30%
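Fluorescence at 525 nm excitation and 598 nm emission measured inhibition of the coupled detection system without aldolase. Compounds (at 57.5 uM final) were preincubated 10 min at room temperature with coupling enzyme reagent before a 20 min substrate/AmpLite Red step.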
TSHR antagonist: antagonists of human thyroid stimulating hormone receptor; P16473; TSHR-expressing cells, TSH-stimulated cAMP HTRF, 2 h; stronger effect = lower value; activity change, negative = inhibition, % at 11.5 µM; 330,000 compounds, 0.2% hits; AID 504810;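 active = activity change below a set negative limit, meaning inhibition stronger than a set level, cut at about -70% in these data; inconclusive = activity change between two set negative limits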
Target sequence (P16473 whole entry, looked up): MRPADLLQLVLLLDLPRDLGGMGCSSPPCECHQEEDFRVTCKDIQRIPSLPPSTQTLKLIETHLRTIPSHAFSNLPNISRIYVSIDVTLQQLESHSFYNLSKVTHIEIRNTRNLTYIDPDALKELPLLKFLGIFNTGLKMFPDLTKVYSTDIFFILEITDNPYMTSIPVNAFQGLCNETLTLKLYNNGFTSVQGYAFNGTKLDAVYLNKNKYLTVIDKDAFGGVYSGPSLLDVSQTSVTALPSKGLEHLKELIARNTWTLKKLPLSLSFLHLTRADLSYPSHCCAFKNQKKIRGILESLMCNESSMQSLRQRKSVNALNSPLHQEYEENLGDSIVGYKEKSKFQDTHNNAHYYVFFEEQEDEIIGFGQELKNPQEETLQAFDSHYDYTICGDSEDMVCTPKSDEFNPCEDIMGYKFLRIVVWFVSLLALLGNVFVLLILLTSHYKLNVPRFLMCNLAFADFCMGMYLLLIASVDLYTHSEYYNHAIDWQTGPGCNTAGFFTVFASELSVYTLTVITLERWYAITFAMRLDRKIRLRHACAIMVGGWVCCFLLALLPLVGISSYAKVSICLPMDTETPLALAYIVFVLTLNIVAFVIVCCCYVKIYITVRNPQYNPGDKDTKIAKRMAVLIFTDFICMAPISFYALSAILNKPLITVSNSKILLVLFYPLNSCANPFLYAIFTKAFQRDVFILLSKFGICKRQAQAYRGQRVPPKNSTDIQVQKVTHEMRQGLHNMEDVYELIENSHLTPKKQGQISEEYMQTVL
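TSHR-expressing cells, 200/well, pre-treated with compound, then stimulated with EC80 TSH (4nM final) for 2 hours at 37 deg C. cAMP measured by competitive HTRF: anti-cAMP cryptate antibody in lysis buffer plus cAMP-d2, read after 30 minutes at room temperature.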
RORg inh: inhibitors of mouse ROR gamma transcriptional activity; P51450; Drosophila S2 Gal4-RORgamma UAS-luciferase reporter, 20 h; Potency, µM (series often up to 53.6 µM), for the others: top-dose activity change, negative = inhibition, most hits filed as inhibitors; 310,000 compounds, 5.4% hits; note: potency is the fitted concentration of half-maximal effect; nearly all actives have a fitted effect of over 60% in size
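In this cell-based reporter format, copper sulfate (700 uM final) drives Gal4–ROR gamma fusion expression from a metallothionein promoter in Drosophila Schneider cells; compounds preincubated 1 hr, reporter read after 20 hr at ambient temperature.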
VP16 counter: Gal4-VP16 reporter inhibition counter-screen | Drosophila S2 Gal4-VP16 UAS-luciferase, luminescence, 20 h | Potency, µM (series often up to 53.6 µM), for inactives: at the highest dose activity, negative = inhibition, usual class: inhibitors | 310,000 compounds, 3.5% hits | AID 2546;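 note: Gal4-VP16 expression switched on by copper sulfate through the metallothionein promoter; potency is the fitted concentration of half-maximal effect; nearly all actives have a fitted effect of over 50% in size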
ELG1 repair inh: inhibitors of ELG1-dependent DNA repair in HEK293T cells. 330,000 compounds, 2.3% hits. AID 504467. Potency, µM (highest dose often 46.1 µM), inactives show at the top dose activity change, negative = inhibition, most hits filed as inhibitors. HEK293T ELG1-luciferase reporter, luminescence, 16 h; DNA damage induced by 5-fluorouridine; note: potency is the fitted concentration of half-maximal effect; nearly all actives have a fitted effect of over 55% in size
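HEK293T cells expressing luciferase-tagged ELG1 (2,000/well) received 5-Fluorouridine plus compound or DMSO for 16 hr at 37 °C. Luciferase was read by ONE-Glo luminescence after 30 min at room temperature.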
* marks the source's active call; other numbers are inactive results; ? = inconclusive; nt = not tested or not shown; [ ] = remark or other dose. Unless noted, calls come from the whole dose curve; as a rule, active = well fitted curve in the direction sought with a large enough effect; inconclusive = small, poorly fitted or top-dose-only effect, or another doubt; inactive = no such curve, though single readings can be large; an effect the other way counts as inactive or inconclusive. % is set by controls: 0 for no effect and ±100 for the full control effect.

SMILES	FBPA coupling cs	TSHR antagonist	RORg inh	VP16 counter	ELG1 repair inh
COc1ccc(C(=O)Nc2cccc3cccnc23)cc1OC	-0.3	-11.2	34.3%	-5.9%	?
O=C(CNC(=O)C1COc2ccccc2O1)N/N=C/c1ccc(O)cc1O (stereo unspecified)	1.1	-11.9	12.6µM*	-17.1%	-19.4%
O=C(O)c1ccc(NC(=O)c2cccc(S(=O)(=O)Nc3ccc(C(=O)O)cc3)c2)cc1	1.3	-16.4	-7.7%	-21.4%	3.5%
O=C1NC(c2ccc(Br)cc2)Nc2sc3c(c21)CCC3 (stereo unspecified)	-3.6	-12.1	23.8%	5.6%	?
Cc1ccc(OCC(=O)NC(=S)Nc2ccc(Br)c(C)n2)cc1	2.1	2.6	2.51µM*	-11.1%	?
C/C(=N\OCC(=O)N/N=C/c1ccc(C)cc1O)c1cccs1	-1.4	-9.3	0.501µM*	2.82µM*	-17.4%
O=C(CSc1nnc(NC(=O)c2ccc3c(c2)OCO3)s1)NCc1ccco1	-0.2	-6.4	12.6µM*	?	?
CCC(=O)Nc1cccc(C(=O)OC)c1	-1.6	-12.8	10.2%	-6.4%	1.3%
Clc1ccc(N=c2ssnc2Cl)nc1	0.9	33.6	10µM*	-6.8%	1.3%
Cc1nn(Cc2ccc(Cl)cc2)c(C)c1NC(=O)c1noc2c1CCc1ccccc1-2	0.7	-48.9	?	-19.5%	?
COc1ccc(C2(O)CCN(CC(=O)Nc3nc(-c4ccccc4)cs3)CC2)cc1	-0.1	-6.1	1.1%	3.0%	23.1µM*
COc1cc(OC)c2c(=O)cc(-c3cccnc3)oc2c1	0.7	-12.8	-16.5%	-5.8%	?
COc1cccc(NC(=S)/C(=C(\[O-])c2ccc(OC(F)F)cc2)[n+]2ccccc2)c1	-17.7	-2.4	-32.5%	9.6%	14.1%
Cc1cc(NC(=S)NC(=O)CC(C)C)ccc1Br	1.8	-16.5	2.82µM*	?	?
CCCCNC(=S)NCc1ccc2[nH]c3c(c2c1)CCCC3	1.5	-13.6	5.01µM*	10µM*	?
CCOC(=O)Cn1nc(C)c(NC(=O)c2ccc(Br)o2)c1C	-0.9	-17.1	15.4%	0.3%	4.9%
C=CCn1c(-c2c[nH]c3ccccc23)n[nH]c1=S	-2.2	7.7	2.6%[10 µM]	?	?
Cc1sc2nc(CC(=O)N3CCCC3)[nH]c(=O)c2c1C	-2.2	16.8	15.8%	5.8%	7.6%
O=C(CC1C[C@H](C(=O)N2CCOCC2)[C@@]2(CCC3CCCC3)c3[nH]c4ccccc4c3CCN2C1=O)NCCCn1ccnc1 (stereo partly specified)	nt	-4.7	nt	nt	1.9%
COCc1nc2ccccc2n1CCc1ccccc1	-2.2	-4.4	11.2µM*	?	?
Cc1ccc(C(=O)O/N=C(\N)c2ccccn2)c(Cl)c1	-0.9	-4.5	0.708µM*	2.82µM*	?
COCCNC(=S)N/N=C(\C)c1ccc(OC(F)F)cc1	3.0	-0.4	2.24µM*	7.94µM*	0.5%
Cc1ccc(NN2C(=O)C=C(c3ccccc3)C2=O)cc1	3.5	-2.1	3.55µM*	5.01µM*	?
CCOC(=O)c1c(NC(=O)c2cccs2)sc2c1CC(C)(C)OC2	0.4	-11.8	8.1%[10 µM]	-15.9%	9.2µM*
COc1ccc(C2C(C#N)=C(N)OC(C(C)(C)C)=C2C#N)cc1OC (stereo unspecified)	-36.7*	-20.0	-0.8%	4.3%	3.4%
SMILES	FBPA coupling cs	TSHR antagonist	RORg inh	VP16 counter	ELG1 repair inh
CC(=O)Nc1ccc(N2C(=O)CC(c3ccccc3)CC2=O)cc1	8.2	-3.1	20.9%	-8.7%	18.5%
COCC1CCN(C(=O)c2cc(COc3cccc4cnccc34)on2)CC1	nt	-29.8	23.4%	12.6µM*	-17.7%
CCCCCCCCCCOC(=O)Cn1c(COc2ccc(Cl)cc2)[n+](C)c2ccccc21	-0.3	-3.4	?	?	-18.2%
Cn1c(CNC(=O)CNC(=O)Cc2ccc(Cl)cc2)cc(=O)n(C)c1=O	nt	-1.3	-6.5%	-6.2%	18.3%
COc1ccccc1N1CCN(C(=O)c2cc3c(C)nc4ccccc4c3o2)CC1	nt	-12.8	41.8%	?	13µM*
COc1ccc2c(c1[N+](=O)[O-])CCC/C2=N/OC(=O)c1cccc2ccccc12	-27.2	16.7	-23.2%	14.1µM*	-2.8%
Cc1ccccc1NC(=O)CCC(=O)OCC(=O)c1ccc(-c2ccccc2)cc1	2.8	-4.0	7.94µM*	10µM*	?
C[C@]12CCC3c4ccc(O)cc4CCC3C1CCC2OC(=O)CCC1CCCC1 (stereo partly specified)	-4.5	nt	1.1%	-27.7%	nt
Cn1c(=O)n(C)c2cc(NC(=O)CSc3nc4ccccc4c(=O)[nH]3)ccc21	-2.2	-3.2	-0.3%	-1.2%	?
CCOC(=O)COc1ccc(S(=O)(=O)NCc2cccnc2)cc1	0.5	-5.4	-14.3%	1.3%	-0.2%
COC(=O)CNC(=O)C1(C)C=CC2(CCCCC2)N1C(C)=O (stereo unspecified)	-6.5	nt	-2.3%	-0.8%	nt
COc1cc(NC(=O)COc2cc(O)c3c(c2)OC(C)(C)CC3=O)cc(OC)c1OC	0.2	-38.8	?	2.51µM*	10.3µM*
O=C(CSc1cccc2cccnc12)Nc1ccc(S(=O)(=O)N2CCOCC2)cc1	-12.9	-3.7	5.62µM*	?	10.5%
COc1ccc2[nH]c(C)c(CCNC(=S)Nc3cccc(C)c3)c2c1	0.5	2.8	5.01µM*	20µM*	?
O=C(N/N=C/c1cccc(O)c1)c1cc(C2CC2)nc2ccccc12	2.4	-0.6	-6.2%	-8.0%	-6.9%
Cc1cc(C)nc(N(C#N)CC(=O)c2ccccc2)n1	-4.3	7.1	-35.6%	-11.9%	-1.9%
Cc1ccccc1C(=O)Nc1cc(S(=O)(=O)N2CCOCC2)ccc1N1CCN(C)CC1	nt	-34.4	nt	nt	2.5%
